Inhibition data for 7 compounds are collected here from ChEMBL document CHEMBL1961873, “Compounds: GSK PKIS; Assays: Nanosyn kinase panel” (2012).

Test [1] has as its target Mitogen-activated protein kinase kinase kinase kinase 4 (Homo sapiens) (UniProt O95819). The note with it: at 1 µM.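 Also: reported figure is an averaged inhibition value.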
Test [2] concerns the target Dual specificity mitogen-activated protein kinase kinase 1 (Homo sapiens) (UniProt Q02750). The note with it: at 0.1 µM.
For test [3] the target is unchanged. The settings on record: at 1 µM.
Test [4] deals with Misshapen-like kinase 1 (Homo sapiens) (UniProt Q8N4C8). The note with it: at 0.1 µM.
The target is the same in test [5]. The settings on record: at 1 µM.
Test [6] addresses T1, Serine/threonine-protein kinase 4 (Homo sapiens) (UniProt Q13043).
T1 sequence (whole entry): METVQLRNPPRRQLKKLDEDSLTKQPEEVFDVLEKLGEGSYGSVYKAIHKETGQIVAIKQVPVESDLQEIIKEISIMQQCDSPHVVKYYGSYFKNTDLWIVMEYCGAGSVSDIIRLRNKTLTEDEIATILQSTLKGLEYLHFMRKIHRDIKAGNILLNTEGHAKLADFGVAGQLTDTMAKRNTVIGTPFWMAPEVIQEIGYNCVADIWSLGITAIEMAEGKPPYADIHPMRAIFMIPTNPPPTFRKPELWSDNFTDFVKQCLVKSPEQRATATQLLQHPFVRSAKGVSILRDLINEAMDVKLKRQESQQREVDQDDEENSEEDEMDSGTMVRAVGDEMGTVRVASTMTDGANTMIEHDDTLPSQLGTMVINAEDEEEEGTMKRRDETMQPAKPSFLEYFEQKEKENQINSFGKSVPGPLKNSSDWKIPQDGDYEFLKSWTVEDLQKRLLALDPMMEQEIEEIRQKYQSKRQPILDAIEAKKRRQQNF
The note with it: at 0.1 µM.

Test [7] has as its target T1, Serine/threonine-protein kinase 4 (Homo sapiens). The settings on record: at 1 µM.
The target in test [8] is T2, Serine/threonine-protein kinase 3 (Homo sapiens) (UniProt Q13188).
T2 sequence (whole entry): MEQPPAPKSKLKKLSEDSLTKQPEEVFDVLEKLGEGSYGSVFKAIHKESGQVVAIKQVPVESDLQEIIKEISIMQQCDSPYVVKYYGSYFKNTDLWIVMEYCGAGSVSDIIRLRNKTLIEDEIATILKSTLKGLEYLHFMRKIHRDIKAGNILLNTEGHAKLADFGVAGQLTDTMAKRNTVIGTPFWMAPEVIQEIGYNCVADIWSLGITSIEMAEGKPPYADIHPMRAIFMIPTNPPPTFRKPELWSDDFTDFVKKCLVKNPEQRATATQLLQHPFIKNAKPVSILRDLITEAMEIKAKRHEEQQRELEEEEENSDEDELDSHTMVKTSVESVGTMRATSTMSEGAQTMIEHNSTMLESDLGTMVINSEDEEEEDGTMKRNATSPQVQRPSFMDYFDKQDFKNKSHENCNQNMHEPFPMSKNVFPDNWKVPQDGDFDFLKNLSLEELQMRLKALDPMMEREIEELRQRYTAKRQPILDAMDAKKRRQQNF
The settings on record: at 0.1 µM.

Test [9] has as its target T2, Serine/threonine-protein kinase 3 (Homo sapiens). The settings on record: at 1 µM.
Test [10] has as its target Serine/threonine-protein kinase 26 (Homo sapiens) (UniProt Q9P289). The note with it: at 0.1 µM.
The target is the same in test [11]. The note with it: at 1 µM.
Test [12] deals with Serine/threonine-protein kinase PAK 1 (Homo sapiens) (UniProt Q13153). The settings on record: at 0.1 µM.
For test [13] the target is unchanged. The note with it: at 1 µM.
The target of test [14] is Serine/threonine-protein kinase PAK 2 (Homo sapiens) (UniProt Q13177). The note with it: at 0.1 µM.
Test [15] shares this target. The note with it: at 1 µM.
In test [16] the target is Serine/threonine-protein kinase PAK 3 (Homo sapiens) (UniProt O75914). The note with it: at 0.1 µM.
Test [17] has the same target. The settings on record: at 1 µM.
Test [18] deals with Serine/threonine-protein kinase PAK 5 (Homo sapiens) (UniProt Q9P286). The settings on record: at 0.1 µM.
The target is the same in test [19]. The settings on record: at 1 µM.
Test [20] deals with Serine/threonine-protein kinase PAK 6 (Homo sapiens) (UniProt Q9NQU5). The note with it: at 0.1 µM.
Sequence of Serine/threonine-protein kinase PAK 6 (Homo sapiens) (Q9NQU5 whole entry, looked up): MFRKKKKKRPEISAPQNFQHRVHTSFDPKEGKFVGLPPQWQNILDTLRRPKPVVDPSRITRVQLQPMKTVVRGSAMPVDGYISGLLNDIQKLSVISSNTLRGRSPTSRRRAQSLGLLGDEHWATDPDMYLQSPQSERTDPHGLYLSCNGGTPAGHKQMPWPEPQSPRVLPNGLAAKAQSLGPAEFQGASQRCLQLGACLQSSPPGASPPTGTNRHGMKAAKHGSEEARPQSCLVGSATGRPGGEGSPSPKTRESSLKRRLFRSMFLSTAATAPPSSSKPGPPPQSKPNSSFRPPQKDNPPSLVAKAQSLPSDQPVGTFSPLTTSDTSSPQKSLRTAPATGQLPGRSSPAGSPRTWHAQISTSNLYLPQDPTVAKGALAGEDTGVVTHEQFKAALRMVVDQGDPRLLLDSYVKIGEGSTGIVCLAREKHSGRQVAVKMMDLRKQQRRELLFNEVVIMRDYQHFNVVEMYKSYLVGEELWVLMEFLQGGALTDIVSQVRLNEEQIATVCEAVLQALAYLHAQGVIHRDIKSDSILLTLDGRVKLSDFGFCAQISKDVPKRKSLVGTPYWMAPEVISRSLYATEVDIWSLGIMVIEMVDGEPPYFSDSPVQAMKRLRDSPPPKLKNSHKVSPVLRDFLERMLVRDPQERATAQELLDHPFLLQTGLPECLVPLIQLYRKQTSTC

Sequence of Serine/threonine-protein kinase PAK 5 (Homo sapiens) (Q9P286 whole entry, looked up): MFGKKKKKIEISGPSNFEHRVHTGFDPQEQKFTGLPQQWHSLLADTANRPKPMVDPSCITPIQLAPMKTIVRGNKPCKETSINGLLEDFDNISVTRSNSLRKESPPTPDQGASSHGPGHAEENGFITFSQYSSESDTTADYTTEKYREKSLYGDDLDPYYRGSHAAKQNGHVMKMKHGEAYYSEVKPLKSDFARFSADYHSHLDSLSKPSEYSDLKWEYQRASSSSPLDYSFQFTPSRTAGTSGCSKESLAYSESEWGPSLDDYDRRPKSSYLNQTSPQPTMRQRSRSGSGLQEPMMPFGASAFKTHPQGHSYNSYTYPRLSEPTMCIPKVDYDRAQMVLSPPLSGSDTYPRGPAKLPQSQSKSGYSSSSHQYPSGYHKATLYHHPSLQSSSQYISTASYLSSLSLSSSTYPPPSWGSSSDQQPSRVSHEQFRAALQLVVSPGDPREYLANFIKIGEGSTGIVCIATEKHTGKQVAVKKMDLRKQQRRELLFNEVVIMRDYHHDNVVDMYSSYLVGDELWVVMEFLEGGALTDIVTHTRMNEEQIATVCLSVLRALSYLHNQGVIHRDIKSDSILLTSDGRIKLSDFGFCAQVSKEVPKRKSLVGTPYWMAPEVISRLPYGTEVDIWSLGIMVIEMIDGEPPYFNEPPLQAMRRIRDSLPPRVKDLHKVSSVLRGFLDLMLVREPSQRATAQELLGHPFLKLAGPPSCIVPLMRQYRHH
Sequence of Serine/threonine-protein kinase PAK 3 (Homo sapiens) (O75914 whole entry, looked up): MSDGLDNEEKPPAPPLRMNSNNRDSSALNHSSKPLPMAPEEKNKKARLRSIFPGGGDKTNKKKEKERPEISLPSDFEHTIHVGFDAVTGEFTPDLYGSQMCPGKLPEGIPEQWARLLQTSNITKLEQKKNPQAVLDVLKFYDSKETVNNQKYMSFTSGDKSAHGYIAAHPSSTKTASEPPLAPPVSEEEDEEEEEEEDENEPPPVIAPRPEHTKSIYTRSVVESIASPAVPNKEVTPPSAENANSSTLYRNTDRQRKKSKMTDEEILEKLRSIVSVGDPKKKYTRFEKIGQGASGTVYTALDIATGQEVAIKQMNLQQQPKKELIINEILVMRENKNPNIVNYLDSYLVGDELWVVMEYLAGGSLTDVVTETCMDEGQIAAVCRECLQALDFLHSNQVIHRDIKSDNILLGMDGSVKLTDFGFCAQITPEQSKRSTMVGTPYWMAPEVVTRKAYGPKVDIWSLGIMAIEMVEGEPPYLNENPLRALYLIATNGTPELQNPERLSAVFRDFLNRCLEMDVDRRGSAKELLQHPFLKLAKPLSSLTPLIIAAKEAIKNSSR
Sequence of Mitogen-activated protein kinase kinase kinase kinase 4 (Homo sapiens) (O95819 2-1239 limits assumed): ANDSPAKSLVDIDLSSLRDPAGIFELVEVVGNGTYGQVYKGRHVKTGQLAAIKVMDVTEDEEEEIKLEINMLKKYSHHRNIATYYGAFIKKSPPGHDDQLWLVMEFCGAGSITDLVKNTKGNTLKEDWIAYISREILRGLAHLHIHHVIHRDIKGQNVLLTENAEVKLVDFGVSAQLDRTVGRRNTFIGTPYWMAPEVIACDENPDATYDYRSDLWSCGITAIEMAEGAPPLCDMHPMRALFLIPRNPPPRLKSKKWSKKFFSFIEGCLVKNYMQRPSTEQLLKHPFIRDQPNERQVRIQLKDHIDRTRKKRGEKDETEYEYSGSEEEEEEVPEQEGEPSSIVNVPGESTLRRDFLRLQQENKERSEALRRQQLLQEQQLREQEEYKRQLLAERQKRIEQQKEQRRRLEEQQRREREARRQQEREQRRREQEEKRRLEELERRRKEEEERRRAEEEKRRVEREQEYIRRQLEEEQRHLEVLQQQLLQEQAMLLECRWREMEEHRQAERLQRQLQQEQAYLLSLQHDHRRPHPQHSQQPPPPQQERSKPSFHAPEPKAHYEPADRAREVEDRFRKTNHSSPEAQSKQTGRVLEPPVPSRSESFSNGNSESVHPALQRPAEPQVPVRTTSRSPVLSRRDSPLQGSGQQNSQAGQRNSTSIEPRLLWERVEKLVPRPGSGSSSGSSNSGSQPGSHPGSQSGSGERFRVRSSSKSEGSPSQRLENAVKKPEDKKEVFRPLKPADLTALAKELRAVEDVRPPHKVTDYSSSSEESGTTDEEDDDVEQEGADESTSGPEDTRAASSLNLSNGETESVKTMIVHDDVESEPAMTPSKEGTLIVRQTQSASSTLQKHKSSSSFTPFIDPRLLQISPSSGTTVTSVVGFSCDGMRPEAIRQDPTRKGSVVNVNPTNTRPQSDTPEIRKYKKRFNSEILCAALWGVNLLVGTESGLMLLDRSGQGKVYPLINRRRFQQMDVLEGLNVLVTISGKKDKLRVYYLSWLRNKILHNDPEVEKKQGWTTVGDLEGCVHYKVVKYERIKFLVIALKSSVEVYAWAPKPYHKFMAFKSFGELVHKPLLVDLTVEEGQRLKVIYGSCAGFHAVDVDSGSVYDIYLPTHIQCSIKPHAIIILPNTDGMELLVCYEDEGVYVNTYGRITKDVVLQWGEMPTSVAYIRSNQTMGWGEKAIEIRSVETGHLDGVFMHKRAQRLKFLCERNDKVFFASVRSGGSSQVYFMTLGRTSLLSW
Sequence of Serine/threonine-protein kinase PAK 1 (Homo sapiens) (Q13153 whole entry): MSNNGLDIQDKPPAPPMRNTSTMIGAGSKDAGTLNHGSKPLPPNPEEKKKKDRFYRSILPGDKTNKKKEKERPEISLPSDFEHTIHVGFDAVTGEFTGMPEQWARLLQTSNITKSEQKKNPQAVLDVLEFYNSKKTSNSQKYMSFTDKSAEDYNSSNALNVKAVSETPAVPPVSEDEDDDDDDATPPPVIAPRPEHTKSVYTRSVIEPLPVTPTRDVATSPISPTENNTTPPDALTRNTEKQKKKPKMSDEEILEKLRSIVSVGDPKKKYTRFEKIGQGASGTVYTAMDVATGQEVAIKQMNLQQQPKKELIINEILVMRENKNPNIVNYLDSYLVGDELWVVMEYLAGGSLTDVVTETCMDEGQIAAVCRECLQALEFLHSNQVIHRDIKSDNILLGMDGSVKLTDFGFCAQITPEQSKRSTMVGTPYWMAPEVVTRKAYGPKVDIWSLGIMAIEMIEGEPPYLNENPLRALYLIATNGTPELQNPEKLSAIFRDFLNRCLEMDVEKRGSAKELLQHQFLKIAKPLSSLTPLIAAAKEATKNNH
Sequence of Serine/threonine-protein kinase 26 (Homo sapiens) (Q9P289 2-416 limits assumed): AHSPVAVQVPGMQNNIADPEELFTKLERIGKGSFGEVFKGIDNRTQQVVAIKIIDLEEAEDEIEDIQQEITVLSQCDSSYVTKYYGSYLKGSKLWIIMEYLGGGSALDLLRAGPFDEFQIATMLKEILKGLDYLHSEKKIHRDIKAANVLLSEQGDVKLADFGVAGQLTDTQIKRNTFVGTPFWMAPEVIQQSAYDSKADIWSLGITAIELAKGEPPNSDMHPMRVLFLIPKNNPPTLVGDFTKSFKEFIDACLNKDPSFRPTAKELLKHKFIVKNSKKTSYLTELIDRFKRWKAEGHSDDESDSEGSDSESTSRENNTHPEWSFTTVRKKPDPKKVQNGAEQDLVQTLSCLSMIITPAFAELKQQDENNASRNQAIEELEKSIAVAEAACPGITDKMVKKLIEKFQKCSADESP
Sequence of Dual specificity mitogen-activated protein kinase kinase 1 (Homo sapiens) (Q02750 whole entry): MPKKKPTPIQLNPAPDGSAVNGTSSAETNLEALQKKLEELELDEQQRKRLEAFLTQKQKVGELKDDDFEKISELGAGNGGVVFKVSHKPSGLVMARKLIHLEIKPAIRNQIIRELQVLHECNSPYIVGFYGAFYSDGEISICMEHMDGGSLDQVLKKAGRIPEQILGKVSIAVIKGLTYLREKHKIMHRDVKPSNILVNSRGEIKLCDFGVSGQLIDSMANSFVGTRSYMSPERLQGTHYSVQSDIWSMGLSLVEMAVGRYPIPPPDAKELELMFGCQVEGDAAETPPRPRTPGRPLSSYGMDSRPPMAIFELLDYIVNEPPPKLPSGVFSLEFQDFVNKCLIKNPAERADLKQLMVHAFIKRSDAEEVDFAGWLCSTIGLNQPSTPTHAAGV

Regarding `COc1cc2ncn(-c3cc(OCCc4ccccc4)c(C(N)=O)s3)c2cc1OC`, the inhibition (usually the relative decrease from the control value, in per cent) in [1] worked out at 26.2%; in test [2] it was 3.24%; in test [3], 2.39%; in [4] it was 5.52%; in test [5], 18.8%; in test [6] it was 2.99%. The inhibition in test [7] was 13.6%; in test [8], 2.95%; in test [9], 11%; in test [10], -1.7%; in test [11], -2.27%; in [12], -1.36%. For the same compound, the inhibition is 5.32% in test [13]; 0.32% in test [14]; -0.01% in test [15]; 2.35% in test [16]; 2.82% in test [17]; -3.93% in test [18]. The inhibition in [19] is -5.75%; in test [20], 1.18%.

Regarding `COc1cc2ncn(-c3cc(OCc4cccs4)c(C(N)=O)s3)c2cc1OC`, the inhibition in [1] is 67.2%; in test [2], 3.5%; in test [3], 2.83%; in test [4] it was 18%; in test [5], 63.5%; in [6] it was 20.6%. Further, the inhibition in [7] is 65.5%; in test [8] it was 19.5%; in test [9], 62.6%; in test [10], 2.25%; in test [11], 0.69%; in test [12], 5.82%. Moreover, the inhibition is 5.75% in [13]; 0.62% in test [14]; 0.03% in test [15]; 2% in test [16]; 4.56% in test [17]; 8.19% in test [18]. For the same compound, the inhibition is 8.5% in test [19] and 6.2% in test [20].

Take `C/C(Nc1ccc(S(N)(=O)=O)cc1)=C1/C(=O)Nc2ccccc21`: the inhibition in test [1] was 88.3%; in test [2], -1.13%; in test [3], 0.96%; in test [4], 34.1%; in test [5], 85.3%; in test [6], 10.2%. In addition, the inhibition was 55.3% in test [7]; 3.63% in test [8]; 42.3% in [9]; -1.9% in [10]; 15.6% in test [11]; -3.4% in test [12]. For the same compound, the inhibition in test [13] was 2.37%; in test [14], -1.56%; in test [15] it was -1.06%; in [16] it was -1.9%; in [17], -1.11%; in test [18] it was -6.43%. The inhibition in test [19] is 2.88%; in [20], -4.08%.

Take `COc1ccc(-c2ccc3c(NC(=O)C4CC4)n[nH]c3n2)cc1`: the inhibition in test [1] came out at 33%; in test [2], 2.82%; in [3], 2.1%; in test [4] it was 5.24%; in test [5], 21.8%; in [6], 2.12%. In addition, the inhibition is 4.96% in [7]; 2.09% in test [8]; 5.21% in test [9]; -1.38% in test [10]; 1.05% in test [11]; 2.82% in test [12]. For the same compound, the inhibition in test [13] was 2.7%; in test [14] it was -1.11%; in test [15] it was -0.84%; in [16], 3.36%; in test [17], 3.17%; in test [18] it was -5.83%. The inhibition in test [19] was -4.91%; in test [20] it was 2.86%.

Regarding `NC(=O)c1ccc(Oc2nccc(-c3c(-c4ccc(F)cc4)ncn3C3CCNCC3)n2)cc1`, the inhibition amounted to 3.93% in test [1]; 4.51% in test [2]; 4.62% in test [3]; 6.11% in [4]; 6.81% in test [5]; 4.07% in [6]. In addition, the inhibition in test [7] was 4.99%; in [8], 8.2%; in test [9] it was 7.98%; in [10] it was -1.23%; in [11], 2.28%; in test [12] it was 10%. Besides, the inhibition in test [13] amounted to 11%; in test [14], 2.27%; in test [15], 2.2%; in [16] it was 6.67%; in [17], 9.21%; in test [18], 4.23%. Moreover, the inhibition in [19] was 0.82%; in [20], -4.02%.

Turning to `CN(C)CCCNc1nccc(-c2c(-c3ccc(F)cc3)nn3cc(C(F)(F)F)ccc23)n1`, the inhibition stood at 10.6% in test [1]; 1.86% in test [2]; 2.52% in test [3]; 5.22% in test [4]; 7.76% in test [5]; 2.92% in [6]. Further, the inhibition in test [7] is 4.75%; in test [8], 3.38%; in test [9], 3.61%; in test [10], -0.11%; in test [11] it was 0.55%; in [12], -1.51%. Moreover, the inhibition in test [13] was -0.15%; in test [14], 1.45%; in test [15], 1.67%; in test [16], 1.76%; in [17] it was 2.77%; in test [18], 0.97%. In addition, the inhibition in [19] is 1.58%; in test [20] it was 2.33%.

Regarding `Fc1ccc(-c2ncn(C3CCNCC3)c2-c2ccnc(Oc3ccc(F)c(F)c3)n2)cc1`, the inhibition in test [1] was determined as 10.9%; in test [2] it was 3.03%; in [3], 3.8%; in test [4], 8.56%; in test [5] it was 12%; in test [6] it was 7.1%. For the same compound, the inhibition in [7] is 7.9%; in test [8], 10.2%; in test [9] it was 9.55%; in test [10] it was 1.93%; in test [11], 5.23%; in test [12] it was 5.03%. Further, the inhibition in test [13] worked out at 4.33%; in test [14], 0.93%; in [15] it was 1.83%; in test [16] it was 4.91%; in test [17], 5.71%; in [18], 1.64%. Further, the inhibition in [19] was found to be 0.29%.
